According to PubChem BioAssay AID1159580 (chemical genetic matrix, 2015):
Among all 5,500 compounds or so, about 2,000 (36%) were called active. About 18% were inconclusive and are not listed. Cut-off read from the data, not from the text of the source: active = normalized growth mostly below about 0.91 (no sharp cut-off); inconclusive = no clear call, values can overlap the other calls; inactive = mostly above about 0.92. Some of the results follow.

Assay: chemical genetic growth profiling, strain panel (AID 1159580);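 note: tested at 20 µM; growth read once vehicle control cultures reached saturation at 30 °C; 1 = growth at the plate median or of vehicle wells; lower values mean less growth of the strain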
Conditions: S. cerevisiae deletion strains, growth OD

Measured: normalized growth

Cc1cc(N)c2ccccc2[n+]1CCCCCCCCCCCCCC[n+]1c(C)cc(N)c2ccccc21
active: locus YAL013W, strain DEP1, hits give low values 0.365 | locus YAL040C, strain CLN3, hits give low values 0.0844 | locus YCL061C, strain MRC1 (second series), hits give low values 0.0514 | locus YDR150W, strain NUM1, hits give low values 0.0556 | locus YDR363W, strain ESC2, hits give low values 0.0835 | locus YER002W, strain NOP16, hits give low values 0.0687 | locus YNL175C, strain NOP13, hits give low values 0.0676 | locus YNL197C, strain WHI3, hits give low values 0.0663 | locus YNL224C, strain SQS1, hits give low values 0.068 | locus YOR083W, strain WHI5 (second series), hits give low values 0.0774
